Bioassay records as filed in PubChem.
CYP2C9 inh: inhibitors of human CYP2C9; P11712; CYP2C9 Supersomes, luciferin-H conversion, luminescence; inhibition, % at 5 µM; 96,000 compounds, 20% hits;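 active = blocking of liver enzyme CYP2C9 beyond about 50% at 5 µM, limit read from the data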
CYP2C19 act: increases human CYP2C19 enzyme activity; P33261; activation factor at 5 µM; recombinant CYP2C19, luciferin-H EGE luminescence; stronger effect = higher value; 0 = fully inhibited enzyme, 1 = untreated enzyme; 96,000 tested, under 10 active;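 active = activation factor of at least 2 at 5 µM in the primary screen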;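 note: 0 = wells with 2.5 mM tranylcypromine and 1 = vehicle-only wells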
Target sequence (P33261 whole entry, looked up): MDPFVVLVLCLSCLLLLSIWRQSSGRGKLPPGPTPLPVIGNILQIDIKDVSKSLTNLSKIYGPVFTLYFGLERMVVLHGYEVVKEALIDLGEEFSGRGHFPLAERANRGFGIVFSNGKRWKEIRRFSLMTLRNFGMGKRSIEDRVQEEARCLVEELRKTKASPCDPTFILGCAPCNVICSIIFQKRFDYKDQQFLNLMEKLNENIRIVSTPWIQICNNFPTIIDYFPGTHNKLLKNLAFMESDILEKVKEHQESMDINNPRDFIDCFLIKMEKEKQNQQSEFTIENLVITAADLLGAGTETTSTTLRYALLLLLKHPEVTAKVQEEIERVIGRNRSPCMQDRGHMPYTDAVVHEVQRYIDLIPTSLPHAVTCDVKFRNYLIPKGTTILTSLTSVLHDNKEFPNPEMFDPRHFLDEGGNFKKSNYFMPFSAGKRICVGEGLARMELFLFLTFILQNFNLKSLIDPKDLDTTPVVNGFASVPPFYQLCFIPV
CYP2C19 inhib: human CYP2C19 inhibition. P33261. CYP2C19 Supersomes, luciferin-H EGE luminescence, 30 min. inhibition, % at 5 µM. 96,000 compounds, 21% hits;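 active = CYP2C19 inhibition above a set limit at 5 µM in the primary screen, cut at about 50% in these data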;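 note: plate controls were negative control wells for no effect and 2.5 mM tranylcypromine positive control for full effect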
F-actin modifier: alters cytoskeleton assembly in HUVEC cells; HUVEC TNFa F-actin phalloidin imaging, high content; inhibition, % at 2 µM; 91,000 compounds, 0.18% hits;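 active = inhibition above the batch mean plus 3 SD and confirmed as a hit by visual image inspection, cut at about 30% in these data, passing the limit was not always enough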
E-sel TNF inh: blocks E-selectin expression induced by TNF alpha | HUVEC TNFa-induced E-selectin immunofluorescence, high content | inhibition, % at 2 µM | 120,000 compounds, 0.71% hits;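 active = inhibition above the batch mean plus 3 SD, and confirmed as a hit on visual image review, cut at about 43% in these data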;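 note: 0% = TNF-stimulated DMSO wells and 100% = unstimulated control wells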
CYP2C9 act: increases human cytochrome P450 2C9 activity | P11712 | AID 1024 | recombinant CYP2C9, luciferin-H conversion, luminescence; stronger effect = higher value; factor 1 = untreated enzyme, 0 = blocked | activation factor at 5 µM | 96,000 compounds, 1.4% hits;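 active = activation factor of 2 or more for CYP2C9 at a 5 µM dose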;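 note: 0 = sulfaphenazole-blocked wells and 1 = vehicle-only wells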
Numbers without * were called inactive; x = no result given. Sampled rows, rich in hits. Any-hit rate of the full collection: about 22%.

SMILES	CYP2C9 inh	CYP2C19 act	CYP2C19 inhib	F-actin modifier	E-sel TNF inh	CYP2C9 act
CC(C)(C)c1nn2cnnc2n(/N=C/c2cccc3ccccc23)c1=O	x	x	x	x	-42	x
COc1ccc(OC)c(NC(=O)CN2C(=O)C3(OCCCO3)c3ccccc32)c1	69*	0.9	14	x	x	0.3
CCOC(=O)C1=C(C)N(C)C(C)=C(C(=O)OCC)C1c1ccncc1	100*	0	97*	11	-8	0
O=C1C=C(NCc2ccncc2)CC(c2ccccc2)C1 (configuration not stated)	45	0	96*	-4	1	0.6
COc1ccc2nc(NC(=O)CSc3ccccc3)sc2c1	63*	0.7	31	-16	-5	0.4
COc1ccc(C2NC(=O)NC(O)(C(F)(F)F)C2C(=O)c2ccccc2)cc1OC (configuration not stated)	18	0.9	9	13	-8	0.8
CCCc1nc2c(nnn2Cc2ccccc2F)c(=O)[nH]1	-52	0.1	89*	14	2	1.5
CCCn1c(SCC(=O)c2cc(C)c(C)cc2C)n[nH]c1=O	74*	0.6	38	-16	0	0.3
Cn1ccnc1Sc1nc2ccccc2nc1NS(=O)(=O)c1ccccc1	98*	1	-3	x	-1	0
CC(C)(C)C(=O)Nc1cc(C(F)(F)F)ccc1N1CCOCC1	x	x	x	-4	-1	x
COc1ccc(S(=O)(=O)N2CCN(CC(=O)Nc3cc(C(F)(F)F)ccc3Cl)CC2)cc1	x	x	x	5	-22	x
CN(C(=O)CSc1nc(-c2ccc(F)cc2)cs1)C1CCS(=O)(=O)C1 (configuration not stated)	-264	0.6	37	9	0	3.6*
CCOC(=O)C1CCN(C(=O)CCn2c(=O)[nH]c3ccsc3c2=O)CC1	17	0.7	29	12	x	0.8
CCc1n[nH]c2c1/C(=N\O)CC(c1ccccc1)C2 (configuration not stated)	98*	0	96*	3	x	0
O=C(CSc1c[nH]c2ccccc12)N1CCOCC1	10	0.2	84*	x	-19	0.9
Cc1ccccc1N1CCN(C2=NC(=O)/C(=C\c3cccs3)S2)CC1	x	x	x	x	-7	x
CCCC1(C(=O)OCC)NC(c2ccc(N(C)C)cc2)C2C(=O)N(c3ccc(OCC)cc3)C(=O)C21 (configuration not stated)	50	0.3	74*	-8	-5	0.5
CCn1c(CNc2ccc(F)cc2)nnc1SCC(=O)Nc1ccc(OC)cc1OC	11	0.5	50*	44	x	0.9
O=C1CCCN1CCNC(=S)Nc1ccccc1	52*	0.8	19	-3	16	0.5
N#CC1=C(S)N=C(N)C(c2nc(-c3ccccc3)cs2)C12CCCCC2 (configuration not stated)	67*	0.4	60*	8	x	0.3
CC(C)c1nc(SCC(=O)Nc2nc3c(s2)CCCC3)c2ccccc2n1	-2	0.8	20	17	-43	1
CNCc1ccccc1Sc1ccc(OC)c(OC)c1	20	0.4	58*	11	-42	0.8
Cc1cc(-c2ccc(/C=N/n3cnnc3)o2)ccc1Cl	x	x	x	x	-4	x
CCOC(=O)c1cc2ccccc2n1CCN(CC)CC	-24	0.7	35	9	-1	1.2
CCn1c(Cc2ccccc2)nnc1SCC(=O)Nc1nnc(-c2ccccc2)s1	30	0.5	48	-5	-12	0.7
SMILES	CYP2C9 inh	CYP2C19 act	CYP2C19 inhib	F-actin modifier	E-sel TNF inh	CYP2C9 act
O=C(CSc1nccn1-c1ccccc1)c1ccc(Cl)cc1	36	0.3	74*	-3	-3	0.6
CC1CCc2c(sc3ncnc(NCCCOC(C)C)c23)C1 (configuration not stated)	89*	0	98*	-20	-35	0.1
CCOc1cc(-c2nc(-c3ccc(C)nc3OC)no2)cc(OCC)c1OCC	76*	0	97*	2	-22	0.2
Cc1csc(NC(=O)c2cccc(Cn3nc(C)c(Br)c3C)c2)n1	90*	0.1	93*	9	8	0.1
CC(C)CC(=O)Nc1ccccc1N1CCN(C(=O)c2ccccc2)CC1	76*	0.2	77*	-2	-7	0.2
CCOC(=O)c1[nH]c2cc(OC)c(OC)cc2c1NC(=O)CN1CCN(c2ccc(OC)cc2)C(C)C1 (configuration not stated)	-11	0.9	9	-3	1	1.1
Cc1ccc(Cn2nnc3c(=O)n(CC(=O)c4ccccc4)cnc32)cc1	60*	1	1	12	x	0.4
CCCCOc1ccc(Cl)cc1CSc1nnc(C)n1N	20	0.8	19	-5	-15	0.8
Cc1csc(NC(=O)c2nc3nc(C)cc(C)n3n2)n1	8	1.1	-8	33	-11	0.9
N#CC1=C(SCc2ccccc2)NC(=O)CC1c1ccccc1 (configuration not stated)	x	x	x	1	-5	x
COc1cccc(NC(=O)Cc2cn(C)c3ccccc23)c1	-281	0.7	33	9	1	3.8*
N#Cc1c(N)nc(SCC(=O)NCc2ccc3c(c2)OCO3)c(C#N)c1-c1cccs1	74*	0.7	26	60*	21	0.3
COc1cccc(NC(=O)C(c2ccccc2)N2CCCC2)c1 (configuration not stated)	x	x	x	x	16	x
O=C1c2ccccc2C(=O)N1CCCCCc1nc(-c2ccccc2)no1	40	0.9	6	-4	8	0.6
CCC(C(=O)Nc1cccc(C(F)(F)F)c1)c1ccccc1 (configuration not stated)	71*	0.4	56*	17	-38	0.3
Cc1nc(CN(C)C(=O)c2cc(COc3ccc4ncccc4c3)on2)cs1	x	x	x	x	-47	x
Cc1nc2c(o1)CCc1ccccc1C2O (configuration not stated)	0	0.8	22	-6	-11	1
c1ccc(CCn2c(SCc3ccccc3)nnc2-c2ccncc2)cc1	x	x	x	0	9	x
CC(=O)N1CCN(CCN=CC2=C(O)CC(c3cccs3)CC2=O)CC1 (configuration not stated)	-15	1	-4	-2	15	1.2
COc1cc(N)c(Br)cc1C(=O)O	x	x	x	x	-43	x
CCOC(=O)c1sc(NC(=O)C2CC2)nc1C	61*	0.4	63*	16	x	0.4
COc1ccc(NC2=NC(=S)N(c3ccc(C)cc3)C23CCCCC3)cc1	-3	1.1	-5	21	5	1
CCOC(=O)C(c1ccccc1)N1CCN(c2ccc(OC)cc2)CC1 (configuration not stated)	41	0.7	25	x	-17	0.6
COC(=O)Nc1ccc(OC)c(OC)c1	10	0.9	9	x	-5	0.9
CN(C)CCN(Cc1ccccc1)c1ccnc(N(C)C)c1C#N	2	1	-3	2	5	1
CN(C)/C=N/c1c(C#N)cnn1-c1ncnc2sc(-c3ccccc3)cc12	92*	0.1	87*	12	x	0.1
S=c1[nH]nc(COc2ccc(Cl)cc2)o1	14	1.1	-11	x	x	0.9
Cc1cc(N/C(=N/S(=O)(=O)c2ccc(F)cc2)c2ccccc2)n(-c2ccccc2)n1	x	x	x	x	-11	x
CC(=O)Nc1ccc(OCC(O)CNC2CCCC2)cc1 (configuration not stated)	5	0.9	7	-8	-49	0.9
